Read-out in assay [1]: Tissue Factor, F3 (gene 2152)
Briefly: BSK_CASM3C_TissueFactor: BioMAP Diversity Plus: CASM3C Assay for Tissue Factor Biomarker Activity (AID 2283052).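 Note: cell surface tissue factor protein level read by ELISA.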 Particulars: primary human coronary artery smooth muscle cells; actives raise or lower the signal.

Read-out in assay [2]: Interferon-gamma inducible Protein 10 (IP10), CXCL10 (gene 3627)
Briefly: BSK_hDFCGF_IP10: BioMAP Diversity Plus: hDFCGF Assay for Interferon-gamma inducible Protein 10 (IP10) Biomarker Activity (AID 2283053). Particulars: primary human foreskin fibroblasts; actives raise or lower the signal. In outline:
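Cells: human dermal foreskin fibroblasts. Exposure: 24 h post-dosing. Detection: IP-10 ELISA, with values expressed against DMSO controls and fitted in both directions.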

Read-out in assay [3]: Urokinase-type plasminogen activator receptor (uPAR), PLAUR (gene 5329)
Put plainly: BSK_CASM3C_uPAR: BioMAP Diversity Plus: CASM3C Assay for Urokinase-type plasminogen activator receptor (uPAR) Biomarker Activity (AID 2283054).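 Note: cell-surface uPAR protein level quantified by ELISA.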 Conditions: primary human coronary artery smooth muscle cells; actives raise or lower the signal.

Read-out in assay [4]: Vascular cell adhesion molecule 1 (VCAM1), VCAM1 (gene 7412)
Put plainly: BSK_CASM3C_VCAM1: BioMAP Diversity Plus: CASM3C Assay for Vascular cell adhesion molecule 1 (VCAM1) Biomarker Activity (AID 2283055).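 Note: VCAM-1 protein level quantified by ELISA on the cells.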 Particulars: primary human coronary artery smooth muscle cells; actives raise or lower the signal.

Read-out in assay [5]: Collagen III, COL3A1 (gene 1281)
Put plainly: BSK_hDFCGF_CollagenIII: BioMAP Diversity Plus: hDFCGF Assay for Collagen III Biomarker Activity (AID 2283056). Conditions: primary human foreskin fibroblasts; actives raise or lower the signal. In outline: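 ELISA read-out of collagen III from human skin fibroblast cultures sampled 24 h post-dosing. Values were derived by bidirectional fitting relative to the DMSO vehicle control.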

Read-out in assay [6]: Epidermal growth factor receptor (EGFR), EGFR (gene 1956)
Put plainly: BSK_hDFCGF_EGFR: BioMAP Diversity Plus: hDFCGF Assay for Epidermal growth factor receptor (EGFR) Biomarker Activity (AID 2283057). Conditions: primary human foreskin fibroblasts; actives raise or lower the signal. In outline:
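Dosing human primary skin fibroblasts, then measuring surface EGFR by ELISA at 24 h, gives the endpoint; gains and losses relative to DMSO were fitted in both directions.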

Read-out in assay [7]: Interleukin-8 (IL8), CXCL8 (gene 3576)
Briefly: BSK_hDFCGF_IL8: BioMAP Diversity Plus: hDFCGF Assay for Interleukin-8 (IL8) Biomarker Activity (AID 2283058). Particulars: primary human foreskin fibroblasts; actives raise or lower the signal. In outline: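 Cells used are human skin primary fibroblasts. Chemical is added, cultures run 24 h, then IL-8 is quantified by ELISA, and gain or loss versus DMSO control is fitted in both directions.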

A short description of assay [8]: BSK_hDFCGF_Proliferation: Cell Proliferation Assessment in the BioMAP Diversity Plus: hDFCGF Assay (AID 2283059).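 Note: curves fitted for both rise and fall of signal versus DMSO baseline.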 Particulars: primary human foreskin fibroblasts. In outline: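 Sub-confluent human foreskin fibroblast cultures receive test chemical […]. Relative cell number is quantified by sulforhodamine B staining (0.1%, after 10% TCA fixation) at 560 nm, with bidirectional fitting referenced to DMSO.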

Read-out in assay [9]: Macrophage colony-stimulating factor (MCSF), CSF1 (gene 1435)
Briefly: BSK_hDFCGF_MCSF: BioMAP Diversity Plus: hDFCGF Assay for Macrophage colony-stimulating factor (MCSF) Biomarker Activity (AID 2283060). Conditions: primary human foreskin fibroblasts; actives raise or lower the signal. In outline: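 Primary human foreskin fibroblasts dosed with chemical; 24 h later, M-CSF quantified by ELISA; curves fitted in both directions vs DMSO negative control.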

The nature of assay [10]: BSK_hDFCGF_SRB: Viability Assessment in the BioMAP Diversity Plus: hDFCGF Assay (AID 2283061).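 Note: cells exposed to compound for 24 h before the read.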 Particulars: primary human foreskin fibroblasts. In outline: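 Readout is SRB absorbance at 560 nm, reflecting total protein in parallel cultures of human foreskin fibroblasts harvested 24 h after chemical dosing. Activity was fitted bidirectionally relative to DMSO.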
Read-out in assay [11]: TIMP metallopeptidase inhibitor 1 (TIMP1), TIMP1 (gene 7076)
Put plainly: BSK_hDFCGF_TIMP1: BioMAP Diversity Plus: hDFCGF Assay for TIMP metallopeptidase inhibitor 1 (TIMP1) Biomarker Activity (AID 2283062). Conditions: primary human foreskin fibroblasts; actives raise or lower the signal. In outline:
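Human skin fibroblasts (primary), hDFCGF system; compound exposure 24 h; TIMP-1 by ELISA; bidirectional fit vs DMSO negative control; overt cytotoxicity by SRB in parallel wells.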

Read-out in assay [12]: Monokine induced gamma interferon (MIG), CXCL9 (gene 4283)
Put plainly: BSK_hDFCGF_MIG: BioMAP Diversity Plus: hDFCGF Assay for Monokine induced gamma interferon (MIG) Biomarker Activity (AID 2283063). Conditions: primary human foreskin fibroblasts; actives raise or lower the signal. In outline:
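Chemicals were added to primary human foreskin fibroblast cultures, which were sampled 24 h later. MIG levels were then quantified by ELISA and responses fitted in both directions relative to DMSO.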

Read-out in assay [13]: Matrix Metallopeptidase 1 (MMP1), MMP1 (gene 4312)
Put plainly: BSK_hDFCGF_MMP1: BioMAP Diversity Plus: hDFCGF Assay for Matrix Metallopeptidase 1 (MMP1) Biomarker Activity (AID 2283064). Particulars: primary human foreskin fibroblasts; actives raise or lower the signal. In outline:
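ELISA read-out of MMP1 from human foreskin fibroblasts (primary skin cells), 24 h post-dose. Gain or loss of signal was fitted bidirectionally versus DMSO negative control; cytotoxicity was checked by SRB in parallel cultures.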

Read-out in assay [14]: Vascular cell adhesion molecule 1 (VCAM1), VCAM1 (gene 7412)
Briefly: BSK_hDFCGF_VCAM1: BioMAP Diversity Plus: hDFCGF Assay for Vascular cell adhesion molecule 1 (VCAM1) Biomarker Activity (AID 2283065).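 For AC50: VCAM-1 protein level quantified by ELISA after 24 h chemical exposure.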 Particulars: primary human foreskin fibroblasts; actives raise or lower the signal. In outline: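 Human foreskin fibroblast primary cells, chemical exposure 24 h; VCAM-1 by ELISA; bidirectional fit, DMSO = negative control/baseline.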

Read-out in assay [15]: Plasminogen activator inhibitor-1 (PAI1), SERPINE1 (gene 5054)
Put plainly: BSK_hDFCGF_PAI1: BioMAP Diversity Plus: hDFCGF Assay for Plasminogen activator inhibitor-1 (PAI1) Biomarker Activity (AID 2283066). Conditions: primary human foreskin fibroblasts; actives raise or lower the signal. In outline:
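Fibroblasts from human foreskin were treated with test chemical. After 24 h, PAI-1 was measured by ELISA. Activity was fitted in both directions relative to DMSO.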

Read-out in assay [16]: Intercellular Adhesion Molecule 1 (ICAM1), ICAM1 (gene 3383)
Put plainly: BSK_KF3CT_ICAM1: BioMAP Diversity Plus: KF3CT Assay for Intercellular Adhesion Molecule 1 (ICAM1) Biomarker Activity (AID 2283067). Conditions: primary human keratinocytes with fibroblasts; actives raise or lower the signal. In outline: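 ICAM-1 levels are measured by ELISA 24 h after dosing a primary human co-culture of keratinocytes and foreskin fibroblasts. Activity in either direction is fitted relative to DMSO vehicle.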

Read-out in assay [17]: Interferon-gamma inducible Protein 10 (IP10), CXCL10 (gene 3627)
Briefly: BSK_KF3CT_IP10: BioMAP Diversity Plus: KF3CT Assay for Interferon-gamma inducible Protein 10 (IP10) Biomarker Activity (AID 2283068). Conditions: primary human keratinocytes with fibroblasts; actives raise or lower the signal. In outline: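 ELISA read-out of IP-10 after 24 h chemical dosing of human skin primary co-culture (keratinocytes, foreskin fibroblasts). Gain or loss of signal relative to DMSO, bidirectional curve fit.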

A short description of assay [18]: BSK_KF3CT_SRB: Viability Assessment in the BioMAP Diversity Plus: KF3CT Assay (AID 2283069).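 Note: total protein by sulforhodamine B staining as a cytotoxicity measure; read 24 h after compound addition; fitted for both signal gain and loss against DMSO baseline.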 Particulars: primary human keratinocytes with fibroblasts. In outline: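 SRB read-out at 560 nm (0.1% stain, TCA-fixed cells) gauges overt cytotoxicity in a human skin keratinocyte–fibroblast co-culture 24 h post-dosing. Signal change was fitted bidirectionally relative to DMSO control.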

Read-out in assay [19]: Interleukin-1 alpha (IL1a), IL1A (gene 3552)
Put plainly: BSK_KF3CT_IL1a: BioMAP Diversity Plus: KF3CT Assay for Interleukin-1 alpha (IL1a) Biomarker Activity (AID 2283070). Particulars: primary human keratinocytes with fibroblasts; actives raise or lower the signal. In outline:
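Primary skin co-culture (keratinocytes, foreskin fibroblasts), 24 h exposure; ELISA for IL-1a; bidirectional curve fit vs DMSO.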

Several values for one entry are separate records, joined by “and”; a condition that tells them apart may be missing. Equal entries are not always repeated. The source holds several records for some structures; these can differ, active in one and inactive in another. Activity calls are given as the source filed them. Rule for the calls: active = hit-call score of the fitted dose curve at least 0.9, where 1 is the maximum; inactive = score below 0.9.

On to `Oc1cc(Cl)ccc1Oc1ccc(Cl)cc1Cl`, for which the AC50 in assay [1] was 28.3 µM (active) and 27.8 µM (active) and 22.2 µM (active); in [2] it was 15.4 µM (active) [middle of 4 runs]; in assay [3], 32 µM (active) [middle of 4 runs]; in [4], 35.4 µM (active) [middle of 4 runs]; in assay [5] it was 7.46 µM (active) [middle of 4 runs]; in assay [6], 5.45 µM (active) and 5.46 µM (active). Moreover, the AC50 in assay [7] was 30 µM (active) [middle of 4 runs]; in assay [8] it was 4.61 µM (active) [middle of 4 runs]; in assay [9] it was 10.7 µM (active) [middle of 4 runs]; in assay [10], 13.1 µM (active) and 9.31 µM (active) and 17 µM (active); in assay [11] it was 20 µM (active) [middle of 4 runs]; in assay [12], 20.4 µM (active) and 14.1 µM (active) and 23.9 µM (active). Moreover, the AC50 in assay [13] was 29.9 µM (active) and 12.3 µM (active) and 26.1 µM (active); in assay [14], 8.72 µM (active) [middle of 4 runs]; in assay [15] it was 6.96 µM (active) and 8.43 µM (active) and 7.44 µM (active); in assay [16], 32.2 µM (active) [middle of 4 runs]; in assay [17], 33.7 µM (active) and 29 µM (active); in [18], 30.1 µM (active) and 14.4 µM (active) and 28.2 µM (active). Further, the AC50 in [19] was 29.8 µM (active) [middle of 4 runs]. Further, the result in assay [1], in assay [6] and in assay [17] was inactive.
As for `COP(=S)(OC)Oc1ccc(SC)c(C)c1`, the result in [1], in assay [2], in assay [3], in assay [4], in [5] and in [6] was inactive. For the same compound, the outcome in assay [7], in [8], in [9], in [10], in [11] and in [12] was inactive. The result in assay [14], in [15], in [16], in [17], in [18] and in assay [19] was inactive. For the same compound, the half-maximal activity concentration (AC50) in assay [13] was 9.5 µM (active).
Regarding `O=C(NC(=O)c1c(F)cccc1F)Nc1ccc(OC(F)(F)C(F)OC(F)(F)F)c(Cl)c1` (stereo not drawn), the result in assay [1], in assay [2], in [3], in [4], in assay [5] and in [6] was inactive. For the same compound, the result in [7], in [8], in assay [9], in assay [10], in assay [11] and in assay [12] was inactive. Moreover, the result in assay [13], in [14], in assay [15], in [16], in [17] and in assay [18] was inactive. In addition, the result in assay [19] was inactive.
Take `CCC(C)(C)C(=O)OC1=C(c2ccc(Cl)cc2Cl)C(=O)OC12CCCCC2`: the outcome in [1], in assay [3] and in assay [4] was inactive. The AC50 is 10.3 µM (active) in [2]; 5.74 µM (active) in [5]; 5.45 µM (active) in assay [6]; 11 µM (active) in assay [7]; 4.67 µM (active) in assay [8]; 5.55 µM (active) in [9]. Further, the AC50 in assay [10] was 11.4 µM (active); in assay [11] it was 5.42 µM (active); in assay [12] it was 9.84 µM (active); in [13], 7.8 µM (active); in [14], 9.68 µM (active); in assay [15], 6.68 µM (active). In addition, the AC50 is 29.5 µM (active) in assay [16], 29.9 µM (active) in assay [17], 31.9 µM (active) in assay [18] and 31.1 µM (active) in assay [19].
On to `O=C(O)CCCOc1ccc(Cl)cc1Cl`, for which the result in assay [1], in [2], in assay [3], in assay [4], in assay [5] and in assay [6] was inactive. Also, the result in assay [7], in [8], in [9], in assay [10], in assay [11] and in [12] was inactive. Also, the outcome in [13], in [14], in [15], in assay [16], in assay [18] and in assay [19] was inactive. The AC50 in assay [17] is 23.6 µM (active).

For the origin of these results see PubChem BioAssay (EPA / NIEHS).
